Among all 65,000 compounds or so, about 2,100 (3.2%) showed an effect of 50% or more. The median lay at about -52%. The full list was thinned out, with strong results kept by preference.
system: Plasmodium falciparum; experiment: Screen against P. falciparum Asexual Blood Stage (ABS), at 5uM; assay type: functional, Dd2; conditions: tested at 5 uM

| Compound | INHIBITION [%] |
| --- | --- |
| CCN(C)C[C@@H]1CN(C(=O)c2cc(C(F)(F)F)n[nH]2)C[C@@H]1CO | -5.31 |
| O=S(=O)(c1ccccc1)N1CCC2(CCCN2Cc2ccccc2Cl)C1 (stereo not drawn) | -129 |
| Cc1cnn(CCNCC(O)COc2cc(Cl)ccc2Cl)c1 (stereo not drawn) | 58 |
| Cc1csc(CCCNC(=O)NC2CC(=O)N(C(C)(C)C)C2)n1 (stereo not drawn) | -57 |
| Cc1cc(C)cc(CN2CCC3(CC2)CC(Nc2ncccn2)CO3)c1 (stereo not drawn) | 60.2 |
| CNc1cc2c(nn1)CCN(C(=O)c1ccc3c(c1)OCO3)C2 | -135 |
| O=S(=O)(Cc1cccc(Cl)c1)CC(O)Cn1cccn1 (stereo not drawn) | -0.894 |
| Cc1nn(C)c(N2CCOCC2)c1CNC1CCc2ccccc21 (stereo not drawn) | 45.3 |
| Cc1nc(N2CCCC2)nc2c1CN(C(=O)N(C)C)CC2 | -67.8 |
| Cc1cccc(-c2noc(CN3CCn4c(nnc4C4CC4)C3)n2)c1 | -35.8 |
| COc1ccc(CN2CCCC3(CCN(c4ccsc4)C3=O)C2)cc1 (stereo not drawn) | 62.3 |
| Nc1nccnc1CC1CCCN(Cc2cccc3[nH]ccc23)C1 (stereo not drawn) | 19.4 |
| CCNC(=O)CCC(=O)NC(Cc1ccccc1)c1sccc1C (stereo not drawn) | -32.2 |
| CN(C)C(=O)CN1CCCC(c2cncc(-c3cccc(Cl)c3)n2)C1 (stereo not drawn) | 49.6 |
| Cc1cc(NCc2ccc(N3CCNC(=O)C3)cc2)nc(C)n1 | -39.6 |
| NCCCNS(=O)(=O)Cc1ccc(Br)cc1 | -29.3 |
| Fc1ccc(OCCNC2CCN(Cc3ccccn3)CC2)c(F)c1 | 69.8 |
| COc1ccc(-n2ccc(CNCc3ccc(OC)c(O)c3)n2)cc1 | -17.9 |
| COCC1CN(C(=O)Cc2ccccn2)Cc2ncnn2C1 (stereo not drawn) | -70.5 |
| CS(=O)(=O)N1CCC2(CC1)CC(NCC1CC1)c1ccccc12 (stereo not drawn) | 48.3 |
| COc1ccc(C2=CCN(C(=O)CN(CC(N)=O)C(C)C)CC2)cc1 | -68.8 |
| NC(=O)c1cc(C2CCCN(CCCOc3ccc(F)cc3)C2)n[nH]1 (stereo not drawn) | -96.5 |
| CCN(CC)C(=O)C1CCN(c2ccc(Cl)cc2C#N)CC1 | -147 |

| Compound | INHIBITION [%] |
| --- | --- |
| CN1CCN(Cc2cn3c(n2)CN(C(=O)N2CCOCC2)CC3)CC1 | -121 |
| O=C(c1cc(C2CC2)no1)N1C[C@@H]2CC[C@H]1CN(Cc1ccccn1)C2 | 9.2 |
| COc1cccc(CNCc2ccnc(N3CCOCC3)c2)c1OC | -35.6 |
| O=C(NCCO)NCC(c1ccccc1)N1CCc2sccc2C1 (stereo not drawn) | -6.62 |
| CN(C(=O)c1ccc(S(=O)(=O)NC(C)(C)C)cc1)C1(C#N)CCC1 | 5.67 |
| Cc1cccn2cc(CNCc3cccc4c3OCCCO4)nc12 | 53.7 |
| CC(C)(C)OC(=O)NC(C)(C(N)=O)c1cccc(Cl)c1 (stereo not drawn) | -135 |
| Cc1nc2c(c(NC3CC3)n1)CCN(C(=O)CCO)CC2 | -79.7 |
| Cc1nc(CNC(=O)Nc2ccc3c(c2)CCCN3C)sc1C | 60.4 |
| Cc1c(C)n(CC(O)CN2CCOCC2)c2c(Cl)cccc12 (stereo not drawn) | -15.7 |
| CC(NC1(CNS(C)(=O)=O)CCOCC1)c1ccccc1 (stereo not drawn) | 0.206 |
| Cc1nc(C(=O)NC2CCN(CCOc3ccc(Br)cc3)CC2)cs1 | 50 |
| CC(C)N1[C@H](CN2CCCC2)C[C@@H]2CN(Cc3cnn(C)c3)CC[C@@H]21 | -20.1 |
| Cc1c(Cl)c(C(=O)NN2CCOCC2)nn1C | -48.6 |
| CC1CCCN(C(=O)c2ccc(N(C)Cc3cnn(C)c3)nc2)C1 (stereo not drawn) | -222 |
| O=S(=O)(c1cccs1)N1CCCC2(COCCN(c3cccnc3)C2)C1 (stereo not drawn) | -39.7 |
| CCCn1ncc(CN(Cc2cccnc2)Cc2ccsc2)c1C | -129 |
| Cc1ncc(CN2CCc3nc4cc(C(C)(C)C)nn4c(O)c3C2)n1C | -104 |
| CN(C)CC(=O)N1CCC2(CCN(Cc3cccc(F)c3)CC2)C1 | 36.4 |
| OCC1CCN(Cc2cc3c(cc2Br)OCCO3)CC1 | -9.89 |
| c1ccc2c(c1)CCN(c1nc(-c3ccncc3)nc3c1CCNC3)C2 | 61.6 |
| Cn1cc(C(=O)NCc2cn3c(n2)CN(C2CCOCC2)CC3)cn1 | -26.8 |
| CC(C)c1nc(CN2CCCC2Cn2cncn2)no1 (stereo not drawn) | -59.5 |

| Compound | INHIBITION [%] |
| --- | --- |
| O=c1[nH]c(NC2CCCC2)nc2nccc(-c3cccs3)c12 | 56.6 |
| CCC(O)(CNCc1ccncc1)c1ccc(Br)cc1 (stereo not drawn) | 8.37 |
| Cc1ocnc1C(=O)N1CCCC1c1ccc(C(=O)N2CCSCC2)s1 (stereo not drawn) | -154 |
| COc1cccc(CN2CCCC2c2cncc(Nc3nncs3)n2)c1 (stereo not drawn) | -8.54 |
| Cc1ccc(CN2Cc3nnn(C)c3C(COCc3ccccc3)C2)s1 (stereo not drawn) | -43.4 |
| Cc1ccc(C(=O)N2CCC(c3n[nH]c(C4CC4)n3)CC2)cc1F | -91.9 |
| CN(Cc1noc(C2CC2)n1)C1CCN(Cc2nnc(C3CC3)o2)C1 (stereo not drawn) | -122 |
| CC(=O)N1[C@H](CN(C)C)C[C@@H]2CN(C(=O)c3ccno3)CC[C@@H]21 | 22.2 |
| Cc1nccn1CCC1CCCCN1Cc1cccc(CCN)c1 (stereo not drawn) | 59.8 |
| CN(CCCC1CCCO1)S(=O)(=O)NCc1ccccc1 (stereo not drawn) | -55.1 |
| O=C(O)c1ccc(CC2CCN(Cc3ccc(-c4cc[nH]n4)o3)C2)cc1 (stereo not drawn) | -200 |
| Cc1cccc(COC[C@@]23CCC[C@@H]2CN(S(=O)(=O)N(C)C)C3)n1 | -12.3 |
| Cc1ccc(Nc2nccc(C3CCN(C(=O)CN)C3)n2)nc1 (stereo not drawn) | -205 |
| Cc1oc(C)c(C(=O)NCc2ccccc2CN(C)C)c1C | 57.3 |
| Cn1ccnc1CN1CCC2(CC1)CN(c1ccccn1)CCO2 | -254 |
| CCn1nc2c(cc1=O)CN(CC(=O)Nc1nncs1)CC2 | -35 |
| CN(Cc1n[nH]c2c1CCC2)c1nc(C2CCCC2)nc2c1CNC2 | 2.51 |
| CCN(Cc1ccncc1)C(=O)CCn1c(C)cc2ccccc21 | 56.5 |
| Cc1ccc(CN(Cc2nc3c(cnn3C)c(=O)[nH]2)C(C)C)s1 | -67.1 |
| Cn1cc(CNC2CCCOc3c2ccc2ccccc32)cn1 (stereo not drawn) | 63.1 |
| CCN(CC)C(CNS(=O)(=O)c1ccc(C(=O)NC)cc1)c1ccco1 (stereo not drawn) | -31.7 |
| O=C1N(Cc2ccc(F)c(F)c2)CCCC12CCN(C1CCCC1)C2 (stereo not drawn) | 68.1 |

Reference: ChEMBL document CHEMBL4513216, “Probing the Open Global Health Chemical Diversity Library for Multistage-Active Starting Points for Next-Generation Antimalarials” (ACS Infect Dis, 2020)
